# Source: PubChem BioAssay
# The source made the active and inactive calls.
# What was measured:
# [1] = target: Albumin (Bos taurus) (UniProt P02769); assay: compounds binding labelled BSA control protein – biochemical, small-molecule microarray, Alexa647 label, 635/667 nm fluorescence, artefact control for SMM control protein annotation, profiling panel (AID 1118); conditions: BSA-A647 binding, fluorescence 635 nm, higher = more signal;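 also: score merges 667 nm emission intensity and signal-to-noise per printed compound spot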
# [2] = probe aXIP binding to arrayed compounds – biochemical, NeuroSMM set, 635/667 nm fluorescence, primary screen (AID 1119); conditions: small-molecule microarray, higher = more signal, called active from +8 up or from −8 down;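 also: probe is the protein aXip251-270 applied at 1 µg/mL to compound-printed slides; binding of probe to printed compounds measured as 667 nm fluorescence plus signal to noise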
# [3] = probe aNOTCH3 binding on compound microarray – biochemical, small-molecule microarray, 635/667 nm fluorescence, primary screen (AID 1120); conditions: higher = more signal;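 also: probe is a biotin-tagged antibody raised against NOTCH3 rather than NOTCH3 protein; score merges spot fluorescence near 667 nm with spot signal to noise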
# [4] = probe aNOTCH2 binding on compound microarray – biochemical, small-molecule microarray, 635/667 nm fluorescence, primary screen (AID 1121); conditions: higher = more signal;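 also: score merges feature fluorescence read at 667 nm with its signal to noise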
# [5] = target: Carbonic anhydrase 2 (Homo sapiens) (UniProt P00918); assay: compounds binding carbonic anhydrase 2 – biochemical, small-molecule microarray, Alexa647-labelled CAII, profiling panel (AID 1122); conditions: CAII-A647 binding fluorescence, higher = more signal
# [6] = COS7 lysate on small-molecule microarray, probe aHis, 635 nm (AID 1123); conditions: COS7 cell lysate, fluorescence, higher = more signal;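 also: z-score combines 667nm fluorescence intensity with signal-to-noise per printed compound spot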
# [7] = probe aLAP1 signal on lysate-treated microarray – cell lysate, small-molecule microarray, COS7 lysate, primary screen (AID 1124); conditions: probe aLAP1, fluorescence, higher = more signal;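 also: lysate comes from COS7 cells expressing LAP1 and is applied at 0.3 µg/mL; score merges spot fluorescence near 667 nm with signal-to-noise over triplicate slides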
# [8] = test system: Sam68 (KHDRBS1); assay: compounds binding KHDRBS1 protein – biochemical, small-molecule microarray, 635 nm fluorescence, primary screen (AID 1125); conditions: higher = more signal;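 also: score merges 667 nm channel intensity with signal to noise over triplicate slides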
# [9] = test system: Chordin-like protein 2 (CHRDL2); assay: compounds binding chordin-like 2 – biochemical, small-molecule microarray, 635 nm fluorescence, primary screen (AID 1126); conditions: fluorescence 635 nm, higher = more signal;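 also: printed compound slides probed with Chrdl2 protein at 4 µg/mL for 1 h at 4 C; score merges 667 nm emission intensity with signal to noise over three replicate slides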
# [10] = target: Concanavalin-A (Canavalia ensiformis) (UniProt P02866); assay: compounds binding concanavalin A lectin – biochemical, small-molecule microarray, Alexa647 label, 635 nm, artefact control for SMM control protein annotation, primary screen (AID 1127); conditions: ConA-A647 binding fluorescence, higher = more signal;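 also: z combines 667 nm emission intensity with signal-to-noise across three replicate slides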
# [11] = compounds binding Alexa647 anti-His antibody – biochemical, small-molecule microarray, 635 nm fluorescence, artefact control for SMM control protein annotation, primary screen (AID 1128); conditions: higher = more signal;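 also: score merges feature fluorescence with signal-to-noise for each printed compound spot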
# [12] = test system: Human papillomavirus type 1a E7 protein (residues 1-88); assay: HPV1a E7 small-molecule binders, primary screen, biochemical, small-molecule microarray, residues 1-88, 635 nm (AID 1129); conditions: small-molecule microarray binding, fluorescence 635 nm; higher = more signal
# [13] = target: Focal adhesion kinase 1 (Homo sapiens) (UniProt Q05397); assay: PTK2 protein binding on printed compound slides – biochemical, small-molecule microarray, 635/667 nm fluorescence, BSA, DTT, primary screen (AID 1130); conditions: 635 nm fluorescence, higher = more signal;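 also: composite of spot emission at 667 nm and signal to noise over triplicate slides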
# [14] = test system: Fibrinogen (Alexa647-labelled); assay: Alexa647-fibrinogen binding to printed small molecules – biochemical, small-molecule microarray, 635/667 nm fluorescence, artefact control for SMM control-protein annotation, profiling panel (AID 1131); conditions: fibrinogen-A647 binding fluorescence, higher = more signal;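 also: z-score merges 667 nm fluorescence with per-spot signal-to-noise over triplicate slides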
# [15] = target: Follistatin (Homo sapiens) (UniProt P19883); assay: FST protein binding to printed compounds – biochemical, small-molecule microarray, 635/667 nm fluorescence, primary screen (AID 1132); conditions: 635 nm fluorescence, higher = more signal
# [16] = target: Fibroblast growth factor 2 (Homo sapiens) (UniProt P09038); assay: basic fibroblast growth factor binding to printed compounds – biochemical, small-molecule microarray, 635/667 nm fluorescence, primary screen (AID 1133); conditions: FGF2, fluorescence 635/667, higher = more signal
# [17] = JC-1 mitochondrial potential readout, lung cancer cells – cell-based, A549, JC-1 fluorescence, basal, 24 h, 100 nL, profiling panel (AID 1138); conditions: higher = more signal;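 also: A549 lung adenocarcinoma cells under basal conditions with no added stimulus; test concentration not given here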
# [18] = test system: Lefty1; assay: Lefty1 protein binding to printed compounds – biochemical, small-molecule microarray, 635/667 nm fluorescence, primary screen (AID 1139); conditions: fluorescence 635/667, higher = more signal
# [19] = test system: wheat germ agglutinin (Triticum aestivum), Alexa647-labelled; assay: Alexa647-WGA lectin binding to printed small molecules – biochemical, small-molecule microarray, 635/667 nm fluorescence, artefact control for SMM control-protein annotation, profiling panel (AID 1140); conditions: WGA-A647 binding, 635 nm fluorescence, higher = more signal;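 also: score merges 667 nm feature emission with signal to noise over triplicate slides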
# [20] = target: Luciferin 4-monooxygenase (Photinus pyralis) (UniProt P08659); assay: inhibition of purified Photinus pyralis luciferase – biochemical, luminescence, purified enzyme, 2006 set, primary screen (AID 1141); conditions: purified firefly luciferase, SteadyGlo luminescence, 30 min; higher = more signal, called active from +8 up or from −8 down;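 also: cell-free assay with purified firefly luciferase at 100 ng per well in PBS; test concentration not given here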
# Luciferin 4-monooxygenase (Photinus pyralis), sequence (P08659 whole entry, looked up): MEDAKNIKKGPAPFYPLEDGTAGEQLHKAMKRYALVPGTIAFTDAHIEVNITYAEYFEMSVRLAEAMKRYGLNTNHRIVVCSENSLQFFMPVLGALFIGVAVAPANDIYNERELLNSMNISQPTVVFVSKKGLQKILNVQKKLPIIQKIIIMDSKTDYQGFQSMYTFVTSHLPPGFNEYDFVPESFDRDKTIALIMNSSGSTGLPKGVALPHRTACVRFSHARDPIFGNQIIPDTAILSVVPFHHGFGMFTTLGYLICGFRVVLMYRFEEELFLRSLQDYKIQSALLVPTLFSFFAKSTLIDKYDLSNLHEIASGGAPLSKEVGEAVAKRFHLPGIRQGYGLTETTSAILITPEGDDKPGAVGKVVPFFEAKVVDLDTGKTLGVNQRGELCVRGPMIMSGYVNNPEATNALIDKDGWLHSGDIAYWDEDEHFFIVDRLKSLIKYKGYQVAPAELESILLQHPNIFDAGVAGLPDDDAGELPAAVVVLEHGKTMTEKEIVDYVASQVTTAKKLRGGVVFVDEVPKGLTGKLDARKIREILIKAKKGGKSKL
# Concanavalin-A (Canavalia ensiformis), sequence (P02866 whole entry, looked up): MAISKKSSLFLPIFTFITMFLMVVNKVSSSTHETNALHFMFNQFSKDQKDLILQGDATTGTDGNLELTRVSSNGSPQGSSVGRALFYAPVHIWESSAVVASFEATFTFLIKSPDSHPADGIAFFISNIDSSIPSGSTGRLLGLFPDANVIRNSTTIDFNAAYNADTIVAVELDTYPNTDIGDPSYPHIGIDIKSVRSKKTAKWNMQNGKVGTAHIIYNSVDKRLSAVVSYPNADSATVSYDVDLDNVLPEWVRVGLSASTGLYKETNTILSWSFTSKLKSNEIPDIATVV
# Follistatin (Homo sapiens), sequence (P19883 whole entry, looked up): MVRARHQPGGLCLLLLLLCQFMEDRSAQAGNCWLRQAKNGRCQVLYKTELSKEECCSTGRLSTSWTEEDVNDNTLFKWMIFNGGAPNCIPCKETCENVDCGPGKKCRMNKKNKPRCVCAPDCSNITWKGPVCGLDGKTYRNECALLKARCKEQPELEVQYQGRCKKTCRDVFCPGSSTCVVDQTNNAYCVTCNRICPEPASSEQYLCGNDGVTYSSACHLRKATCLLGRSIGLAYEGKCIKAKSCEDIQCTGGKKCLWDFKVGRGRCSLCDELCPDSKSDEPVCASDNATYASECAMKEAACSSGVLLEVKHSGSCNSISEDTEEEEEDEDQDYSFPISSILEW
# Albumin (Bos taurus), sequence (P02769 whole entry, looked up): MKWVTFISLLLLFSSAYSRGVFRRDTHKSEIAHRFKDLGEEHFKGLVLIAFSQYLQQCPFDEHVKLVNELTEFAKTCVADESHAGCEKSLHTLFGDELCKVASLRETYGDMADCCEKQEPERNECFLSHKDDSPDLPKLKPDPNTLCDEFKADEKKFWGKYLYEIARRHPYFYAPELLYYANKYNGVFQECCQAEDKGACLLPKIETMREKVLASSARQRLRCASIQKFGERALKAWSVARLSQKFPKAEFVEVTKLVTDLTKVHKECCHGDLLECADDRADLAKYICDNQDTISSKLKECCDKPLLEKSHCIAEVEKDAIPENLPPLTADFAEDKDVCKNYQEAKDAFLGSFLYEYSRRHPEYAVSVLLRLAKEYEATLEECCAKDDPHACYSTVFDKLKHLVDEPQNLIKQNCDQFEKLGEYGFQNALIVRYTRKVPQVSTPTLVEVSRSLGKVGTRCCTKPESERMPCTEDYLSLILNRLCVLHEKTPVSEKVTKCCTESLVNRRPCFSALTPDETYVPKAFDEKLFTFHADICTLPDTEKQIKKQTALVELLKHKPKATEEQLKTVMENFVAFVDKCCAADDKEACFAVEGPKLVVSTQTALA
# Fibroblast growth factor 2 (Homo sapiens), sequence (P09038 whole entry, looked up): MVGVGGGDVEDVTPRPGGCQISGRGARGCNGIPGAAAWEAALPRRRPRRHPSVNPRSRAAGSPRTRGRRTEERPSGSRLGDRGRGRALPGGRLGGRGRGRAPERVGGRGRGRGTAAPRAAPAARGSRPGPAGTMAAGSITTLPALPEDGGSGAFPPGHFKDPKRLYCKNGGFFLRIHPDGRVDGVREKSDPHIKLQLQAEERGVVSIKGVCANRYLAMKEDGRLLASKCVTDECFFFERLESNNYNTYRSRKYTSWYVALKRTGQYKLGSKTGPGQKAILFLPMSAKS
# Focal adhesion kinase 1 (Homo sapiens), sequence (Q05397 whole entry, looked up): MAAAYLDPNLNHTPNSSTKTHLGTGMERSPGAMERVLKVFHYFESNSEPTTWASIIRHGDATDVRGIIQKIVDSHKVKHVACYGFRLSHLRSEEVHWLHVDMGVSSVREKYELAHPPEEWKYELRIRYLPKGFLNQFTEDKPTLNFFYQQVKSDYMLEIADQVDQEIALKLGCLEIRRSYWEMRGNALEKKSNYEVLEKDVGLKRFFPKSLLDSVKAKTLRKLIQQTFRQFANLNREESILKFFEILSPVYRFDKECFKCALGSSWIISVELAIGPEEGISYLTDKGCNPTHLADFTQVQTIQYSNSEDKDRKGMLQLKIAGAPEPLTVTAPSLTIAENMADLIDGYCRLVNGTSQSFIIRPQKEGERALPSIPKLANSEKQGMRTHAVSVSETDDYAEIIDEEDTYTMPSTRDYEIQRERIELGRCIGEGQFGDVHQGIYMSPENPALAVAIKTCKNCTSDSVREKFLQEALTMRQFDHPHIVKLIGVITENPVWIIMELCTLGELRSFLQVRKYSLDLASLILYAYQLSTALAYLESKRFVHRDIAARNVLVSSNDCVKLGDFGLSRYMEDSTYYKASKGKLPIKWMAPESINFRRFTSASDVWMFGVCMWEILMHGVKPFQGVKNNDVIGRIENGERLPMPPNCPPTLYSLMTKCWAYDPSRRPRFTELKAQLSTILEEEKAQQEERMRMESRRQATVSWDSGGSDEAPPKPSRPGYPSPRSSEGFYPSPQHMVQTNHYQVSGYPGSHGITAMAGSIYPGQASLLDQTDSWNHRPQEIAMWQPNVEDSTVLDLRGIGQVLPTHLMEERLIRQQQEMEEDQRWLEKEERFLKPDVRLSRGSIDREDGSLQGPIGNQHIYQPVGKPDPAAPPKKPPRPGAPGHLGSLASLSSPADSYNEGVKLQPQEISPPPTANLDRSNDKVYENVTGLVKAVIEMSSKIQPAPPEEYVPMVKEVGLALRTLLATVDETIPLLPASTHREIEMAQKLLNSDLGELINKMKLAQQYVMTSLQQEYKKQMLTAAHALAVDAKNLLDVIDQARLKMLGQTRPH
Compound,composite z-score [1],composite Z-score [2],composite z-score [3],composite z-score [4],composite z-score [5],composite z-score [6],composite z-score [7],composite z-score [8],composite z-score [9],composite z-score [10],composite z-score [11],composite z-score [12],composite z-score [13],composite z-score [14],composite z-score [15],composite z-score [16],z-score [17],composite z-score [18],composite z-score [19],z-score [20]
Cc1ccc(S[C@]2(C(=O)NC(C)C)CC(=O)N(C3Cc4ccccc4C3)[C@@H]2c2ccc(CO)cc2)cc1,0.451,0.52 (inactive),-0.409,-0.205,0.81,1.86,0.123,-0.0334,-1.2,1.16,2.13,0.627,0.447,0.686,0.34,-0.438,0.186,0.123,0.923,0.187 (inactive)
O=C1OCCC=C[C@H]2OC34C=CCN(Cc5ccccc5)C(=O)[C@H]3N(CCO)C(=O)[C@@H]4C12 (stereo not given in full),-0.121,-0.141 (inactive),-0.0967,-0.19,0.459,-0.59,-0.227,-1.04,-0.849,-1.18,-0.954,-1.18,-0.616,-1.89,-1.21,-0.379,0.252,-0.705,-2.09,-0.678 (inactive)
COc1ccc([Si](C)(C)[C@@H]2[C@@H](CC(=O)N(CCO)Cc3ccccc3)O[C@]3(C(=O)N(Cc4cccc(N5CCC5=O)c4)c4ccccc43)[C@H]2C)cc1,0.047,0.0923 (inactive),-0.0647,-0.0916,0.401,2.49,1.95,1.05,0.9,0.902,0.863,1.1,0.545,-0.0806,1.3,1.4,-0.282,1.49,0.163,0.352 (inactive)
CC(C)[Si]1(C(C)C)O[C@@H](c2ccccc2)c2cc(C3CC3)nc(-c3ccc(Oc4ccccc4)cc3)c21,-1.01,-0.233 (inactive),-0.157,-0.125,-0.289,-0.346,-0.0034,-0.906,-0.408,-1.27,-1.14,-0.889,-0.323,-0.812,-0.591,-0.192,1.55,-0.315,-1.33,-0.626 (inactive)
COCCOC(=O)N1C(=O)[C@@]2(c3cc(C#CCCO)ccc31)[C@H](C(=O)N1CCCCCCC1)[C@H]1C(=O)O[C@H](c3ccccc3)[C@H](c3ccccc3)N1[C@@H]2c1ccc(O)cc1,0.792,0.516 (inactive),0.715,0.102,0.731,2.81,0.837,1.29,0.279,1.11,1.12,1.18,1.49,0.555,1.34,0.661,1.65,0.957,1.1,-0.888 (inactive)
CCN1C(C)=C(C(=O)OC)[C@@H](c2ccccc2)N2C(=O)[C@@]3(C(=O)OC)O[C@@]12[C@@H]1C(=O)N(c2ccccc2)C(=O)[C@@H]13,0.846,-0.0754 (inactive),-0.055,-0.153,0.66,0.463,0.581,1.14,0.522,0.744,1.44,0.678,0.231,0.389,0.462,1.51,0.507,1.27,0.238,-0.569 (inactive)
CN(C)c1ccc(C(O)C2C=CC3C(=O)NC(=O)C3N2Nc2ccc(Cl)cc2Cl)cc1 (stereo not given),0.667,0.66 (inactive),0.0961,0.046,0.735,2.51,0.305,0.708,-0.0762,0.332,-0.129,1.14,0.155,0.762,1.16,-0.785,0.587,-0.345,0.5,-0.316 (inactive)
C=CCN1C(=O)[C@]2(O[C@H](CCn3cc(CCO)nn3)[C@@H]([Si](C)(C)c3ccc(OC)cc3)[C@@H]2C)c2cc(NC(=O)c3ccc(OC)cc3)ccc21,0.0645,-0.624 (inactive),0.141,-0.044,0.131,0.514,-0.0812,1.3,0.782,1.08,0.94,1.14,0.611,0.708,1.35,1.2,2.37,1.01,0.816,-2.28 (inactive)
NC(=O)NCC#Cc1ccc2c(c1)[C@]1(C(=O)N2)[C@H](C(=O)N2CCCCCCC2)[C@H]2C(=O)O[C@H](c3ccccc3)[C@H](c3ccccc3)N2[C@@H]1c1ccccc1OCCO,0.408,4.79 (inactive),1.43,0.985,0.953,4.03,1.26,1.31,1.56,1.11,1.03,1.27,2.88,0.743,1.51,0.0779,0.209,1.32,1.59,-0.984 (inactive)
CC1=C([C@H](O)CCc2ccccc2)[C@H](CO)[C@@H]2C(=O)N(Cc3ccccc3)C(=O)[C@@H]2C1,0.427,0.39 (inactive),0.0349,-0.117,0.347,0.307,-0.222,-0.364,-0.0449,1.13,0.635,0.0269,0.194,0.962,0.738,0.113,0.901,0.388,0.313,0.215 (inactive)
